The panel holds about 83,000 compounds, 20% with a hit somewhere; the sample as a whole holds those more often.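 Single-concentration screen, 48 h exposure, 96-well plates. Endpoint: percent growth. Below 10 = active.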 A number with no mark means an inactive call. The source made the active and inactive calls.
What follows are compounds tested on MDA-MB-468 breast (assay: NCI-60 one-dose screen, 48 h (100 = growth as untreated, 0 = no growth, -100 = all killed)). Conditions: 10 µM unless noted.

Row | SMILES | growth
1 | Cc1c(C)n(CC(O)CNC2CCCCC2C)c2ccccc12 (stereo not given) | -33.8% (active)
2 | Nc1nc(Br)nc2c1ncn2C1CC(O)C(CO)O1 (stereo not given) | 100%
3 | O=C1C=C(O)C(=O)C(CC2=C(O)C(=O)C=C(O)C2=O)=C1O | 98.7%
4 | O=C(C1CCC1)N1N=C(c2ccc(-n3ccc(C(F)(F)F)n3)cc2)CC1c1ccc[nH]1 (stereo not given) | 106%
5 | COc1ccc2c(c1)C(=O)c1c-2c(OCCCN(C)C)nc2cc(Br)ccc12 | 67.5%
6 | O=C(N/N=C/c1ccc(Cl)cc1)c1ccc(NC(=O)c2ccccn2)cc1 | 78.2%
7 | O=C(N/N=C/c1ccco1)c1[nH]c2ccc(Br)cc2c1-c1ccccc1 | 14.9%
8 | CCCC(C)c1ccc(OCCCCCCN2CCNCC2)cc1 (stereo not given) | -58.5% (active)
9 | C#Cc1cccc(Nc2ncnc3cc4c(cc23)OCCOCCOCCO4)c1 | -26.7% (active)
10 | COc1ccc(-c2c(N)n[nH]c2-c2cc3c(c(OC)c2OC)OCO3)cc1 | 104%
11 | Nc1c(C(=O)Nc2cccc(C(F)(F)F)c2)sc2nc3c(cc12)C(O)CCC3 (stereo not given) | 22.4%
12 | CCCC1Cc2cc(-n3nc(C)c4c3CC(C)(C)CC4=O)cc(NC3CCC(O)CC3)c2C(=O)N1 (stereo not given) | -8.54% (active)
13 | COc1ccc(-n2c(C)nc3c(c(C)nn3-c3ccccc3)c2=O)cc1 | -15.7% (active)
14 | Cc1[nH]c2ccc(F)cc2c1CCNC(=O)C1CCN(C(=O)c2ccccc2)CC1 | 87.7% [25 µM]
15 | O=[N+]([O-])c1ccc(Br)o1 | 105%
16 | COc1ccc(OC)c(Cn2cc3c(c2)-c2oncc2CC3)c1 | 3.48% (active)
17 | COc1cccc(-c2nn(-c3ccccc3)cc2-c2ccnc(NCCCNS(=O)(=O)c3ccc(Br)cc3)c2)c1 | 35.5%
18 | C=C1C(=O)O[C@H]2[C@H]1CC/C(COC(=O)c1cc3ccccc3o1)=C\CC[C@@]1(C)O[C@@H]21 | -71.2% (active)
19 | O=C(NNc1nc2cc(F)cc(F)c2n2cccc12)c1cnccn1 | -10.9% (active)
20 | CC(=O)OC[C@]12CCC(C)(C)C=C1[C@H]1CC[C@@H]3[C@@]4(C)CCCNC(C)(C)[C@@H]4CC[C@@]3(C)[C@]1(C)CC2 | -6.16% (active)

Row | SMILES | growth
21 | COc1c2ccccc2c(OC)c2[nH]c(=O)ccc12 | 60.9%
22 | NCCCCCCNc1cc(-c2cccc(OC(F)(F)F)c2)nc2ccc(N3CCCC3)cc12 | -87.9% (active)
23 | C#C[C@]1(O)CC[C@H]2[C@@H]3CC=C4c5sc(-c6ccc(OC)cc6)nc5CC[C@]4(C)[C@H]3CC[C@@]21C | 71.6%
24 | COc1cc2ncnc(Nc3ccc(F)c(Cl)c3)c2cc1OCC(=O)N1CCN(c2ccc(F)cc2)CC1 | -7.58% (active)
25 | CC12CCC3C4(C)COC(c5ccco5)OC4CCC3(C)C1CC(C1=CCOC1=O)O2 (stereo not given) | 91.8%
26 | CCCC(CCC)NCC(O)c1cc(-c2ccc(C(F)(F)F)cc2)nc(C(F)(F)F)c1 (stereo not given) | -91.6% (active)
27 | Cc1ccc(NC(=O)c2ccc(CN3CCOCC3)c(C(F)(F)F)c2)cc1Oc1ccc(-c2[nH]nc3ncnc(N)c23)cc1 | 96.8%
28 | N#Cc1c(N)nc2c(nnn2-c2cccc(Br)c2)c1N | 92.9%
29 | CC(=O)O[C@@H]1C[C@]2(C(C)C)O[C@@]1(C)[C@@H]1CCC(C)=C1[C@@H]2OC(=O)/C=C/c1ccccc1 | 81.5%
30 | CNC(=O)c1cc(-c2ccc(NS(=O)(=O)c3ccc(C)cc3)cc2)nc2cccnc12 | 71.1%
31 | S=C(Nc1ccc(Cl)cc1)Nc1ccc(Cl)cc1 (tested in a mixture with another compound) | -16.6% (active)
32 | O=C(CI)NC1Oc2ccccc2-c2oc(=O)c(-c3ccccc3)cc21 (stereo not given) | -42.3% (active)
33 | COc1cnc2c(c1)C(=O)c1c-2n(CCCNC2=NCCS2)c(=O)c2cc([N+](=O)[O-])ccc12 | -39% (active)
34 | N#Cc1nc(-c2ccccc2)oc1S(=O)(=O)N1CCN(c2ccc(F)cc2)CC1 | 44.8%
35 | COC(=O)c1nc(-c2ccccc2)oc1S(=O)(=O)N(C)CCO | 6.31% (active)
36 | CCOc1ccc(/C=N/N=C(N)N)cc1OCC | 98.3%
37 | CCOC(=O)C1C(=O)OC2CCCCC21 (stereo not given) | 110%
38 | Cc1ccc(-c2n[nH]c(=O)c3noc(-c4ccc(C)cc4)c23)cc1 | -8.93% (active)
39 | COc1cc(OC)cc(C(=O)Nc2cnc(Nc3ccc(N4CCOCC4)nc3)nc2Oc2ccc(C(F)(F)F)cc2)c1 | 81.1%
40 | CCCCNNC(=O)c1ccc(Br)cc1 | 60.1%
